Sampled rows, rich in hits. Any-hit rate of the full collection: about 3.9%.
USP2a inh: qHTS Assay for Inhibitors of Ubiquitin-specific Protease USP2a Using CHOP2 as the Reporter; Ubiquitin carboxyl-terminal hydrolase 2 (Homo sapiens), O75604; USP2 core, Ub-CHOP2 coupled fluorogenic reporter, 485/531; Potency, µM (top dose mostly 38.3 µM), for inactives: at the top dose activity change, negative = inhibition, hits mostly inhibitors; hit rate 0.01% among 330,000; AID 463254, 2010;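 further: potency means the concentration at half of the fitted maximal effect; plate controls were DMSO wells for no effect and full inhibition by NEM control for full effect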
Target sequence (O75604 whole entry, looked up): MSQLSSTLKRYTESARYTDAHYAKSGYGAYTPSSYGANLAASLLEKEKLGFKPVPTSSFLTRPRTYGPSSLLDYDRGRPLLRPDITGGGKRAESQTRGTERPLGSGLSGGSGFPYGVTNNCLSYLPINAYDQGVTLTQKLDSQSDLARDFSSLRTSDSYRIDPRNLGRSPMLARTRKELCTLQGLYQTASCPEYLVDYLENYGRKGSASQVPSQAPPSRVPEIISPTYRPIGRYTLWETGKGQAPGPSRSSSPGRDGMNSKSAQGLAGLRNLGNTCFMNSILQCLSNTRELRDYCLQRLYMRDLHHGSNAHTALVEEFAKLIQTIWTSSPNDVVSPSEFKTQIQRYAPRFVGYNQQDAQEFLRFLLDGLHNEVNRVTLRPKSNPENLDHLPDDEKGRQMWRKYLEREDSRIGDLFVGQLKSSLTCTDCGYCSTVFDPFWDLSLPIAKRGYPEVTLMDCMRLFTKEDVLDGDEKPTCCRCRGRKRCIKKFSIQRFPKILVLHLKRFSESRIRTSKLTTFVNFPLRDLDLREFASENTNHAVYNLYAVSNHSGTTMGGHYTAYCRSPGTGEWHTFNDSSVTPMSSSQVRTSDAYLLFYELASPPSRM
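Deubiquitinase activity read as fluorescence (485/531 nm) after Ub-CHOP2 cleavage activates the enterokinase reporter on its substrate; USP2 core 10nM, Ub-CHOP2 and substrate 25nM each, 30min compound preincubation then 60min RT; data normalized to NEM, curves fitted.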
D1 ag: Allosteric Agonists of the Human D1 Dopamine Receptor: qHTS; D(1A) dopamine receptor (Homo sapiens), P21728; AID 504660, 2011; HEK293 T-REx D1 cells, calcium flux, agonist mode; activation, % at 2 µM; hit rate 1% among 360,000; in the data active means activation above about 30%; further: 0% is about no effect
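Tetracycline-induced HEK293 TREx D1 cells, force-coupled to calcium signalling, were dye-loaded with a no-wash calcium kit. Compound was pin-added after a 10 s baseline. Fluorescence was read kinetically at 1 cycle/s for 180 s, with calcium rises flagged as agonism.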
D1 antag: Antagonist of Human D 1 Dopamine Receptor: qHTS | HEK293 TREx D1 cells, calcium flux, dopamine EC80; hits give low values | activity change, negative = inhibition, % at 10 µM | D(1A) dopamine receptor (Homo sapiens), P21728 | hit rate 3.2% among 360,000; in the data active means activity change below about -30%; further: on the % scale 0 is the no-effect control and ±100 the full control effect
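Tetracycline-induced HEK293 T-REx cells with force-coupled D1 receptor were loaded with a no-wash calcium dye. Compound was added after a 10 s baseline and read kinetically for 180 s; EC80 dopamine was then added and calcium flux followed another 180 s.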
GALK inhibitor: qHTS Assay for Inhibitors of Human Galactokinase (GALK); Potency, µM (top dose mostly 57.5 µM), without a hit: at the top dose activity change, negative = inhibition, usual class: inhibitors; Purified GALK, Kinase-Glo residual ATP luminescence; hit rate 0.007% among 270,000; further: potency means the concentration at half of the fitted maximal effect; on the % scale 0 is the no-effect control and ±100 the full control effect
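5 nM enzyme, 35 uM ATP, 100 uM galactose, 20 mM HEPES pH8.0, 5 mM MgCl2; 1 h RT; residual ATP by Kinase-Glo Plus luminescence, qHTS format.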
D1 potentiator: Potentiators of Human D1 Dopamine Receptor: qHTS. D(1A) dopamine receptor (Homo sapiens), P21728. HEK293 TREx D1 cells, calcium flux, dopamine EC20 potentiation. potentiation, % at 10 µM. hit rate 0.036% among 360,000. AID 504651, 2011; in the data active means potentiation above about 30%; further: 0% is about no effect
Eya2 inh: qHTS Assay for Inhibitors of the Phosphatase Activity of Eya2; recombinant Eya2, OMFP fluorescence dephosphorylation (OMFP is methylfluorescein phosphate); Potency, µM (titrated, usually from 76.9 µM), inactives show at the highest dose activity, negative = inhibition, actives largely listed as inhibitors; Protein phosphatase EYA2 (Homo sapiens), O00167; hit rate 0.006% among 330,000; further: potency means the concentration at half of the fitted maximal effect; on the % scale 0 is the no-effect control and ±100 the full control effect
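Eya2 (0.2 uM) preincubated 10 min at ambient with compound, then OMFP substrate added at 50 uM; 10 min reaction in 50 mM HEPES pH 7.5, 50 mM NaCl, 5 uM MgCl2, 0.05% BSA, 1 mM DTT. Fluorescence read at Ex 485/Em 525 nm.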
Active calls of the source: *; ? = inconclusive; / = no result given; [ ] = dose if it differs, or a comment. Unless noted, the call rests on the fitted dose curve; in most records, active means well fitted inhibition curve with a large enough effect; inconclusive means small, poorly fitted or top-dose-only effect, or effect the other way; inactive means flat fitted curve, though single readings scatter.

SMILES | USP2a inh | D1 ag | D1 antag | GALK inhibitor | D1 potentiator | Eya2 inh
COc1ccc(C(=O)N2CCCCC2CCN2CCCCC2)cc1 (configuration not stated) | / | 3 | 32 | / | -2 | /
COC(=O)c1cc(NC(=O)c2nn(C)c3c2COc2ccccc2-3)cc(C(=O)OC)c1 | / | 0 | -55* | / | -2 | /
O=C(Cc1c(F)cccc1Cl)N1CCOCC1 | 4% | -1 | -36* | -2% | -4 | 2%
CN1CCN(c2ncnc3c2c(-c2ccccc2)cn3-c2ccc(F)cc2)CC1 | -5% | 2 | -42* | 5% | -14 | -13%
C=CCNC(=O)c1cc(C(=O)C(C)c2ncc(C(F)(F)F)cc2Cl)c[nH]1 (configuration not stated) | 2% | 36* | -2 | 1% | 3 | -14%
COc1ccc(NC(=O)CSc2nc3c(c(=O)[nH]2)CCC3)cc1 | / | 2 | -8 | / | 0 | /
Cc1nnsc1C(=O)Nc1ccc(S(=O)(=O)N2CCC(C)CC2)cc1 | 0% | 21 | -48* | 8% | -9 | 13%
O=C1NC(=Nc2ccccc2Cl)SC1(CO)CO | 0% | 3 | 5 | -3% | -3 | 5%
Cc1ccc2[nH]c(=O)c3cc(C(=O)NC4CCC(C)CC4)sc3c2c1 (configuration not stated) | / | 1 | -43* | / | -5 | /
Cc1nn(C(C)C(=O)NCCc2ccccc2)c(=O)c2cc3occc3n12 (configuration not stated) | 5% | -1 | -4 | 0% | -6 | -6%
CCC(C)NC(=O)Cn1c(=O)n(CCCCCC(=O)NCc2ccccc2Cl)c(=O)c2sccc21 (configuration not stated) | / | 0 | -8 | / | 1 | /
C=CCN1C(=O)/C(=C/c2ccc(OC(C)=O)c(OCC)c2[N+](=O)[O-])SC1=S | -14% | 30 | -31* | ? | -7 | -15%
CN(C)S(=O)(=O)c1ccc2c(c1)nnn2CCNC(=O)Nc1ccc(Cl)cc1 | / | 0 | -7 | / | 0 | /
Cc1ccc(NC(=O)CSc2nnc(-c3cc4occc4n3C)n2-c2ccccc2C)c(Cl)c1 | / | 2 | -14 | / | 4 | /
O=C(Nc1cccc(Cl)c1)N1CC2CCCN2c2ccccc21 (configuration not stated) | / | 9 | 2 | / | -7 | /
Cc1ccc(CNCc2cc(Cl)ccc2O)cc1 | 0% | 60* | 2 | / | 0 | 4%
O=C(Nc1ccc(-c2nc3ccccc3[nH]2)cc1)c1ccc(N2C(=O)CCC2=O)cc1 | 2% | 0 | -50* | 2% | -3 | -2%
CCCC[C@]12Cc3cc(C#N)ccc3C(O1)c1c(cc(C)n(-c3ccccc3)c1=O)O2 | -2%[7.66 µM] | 0 | 1 | / | -2 | -3%[15.4 µM]
Cc1cc(C(=O)Nc2cccc(F)c2)c2c(C)nn(-c3cccc(Cl)c3C)c2n1 | / | 8 | -39* | / | -8 | /
CC(C)c1cc2c(s1)c1cnn(Cc3ccccc3F)c(=O)c1n2C | / | 13 | 5 | / | -3 | /
CCCS(=O)(=O)N1CCCC(C(=O)NCCCOCC)C1 (configuration not stated) | -2% | 3 | 0 | -1% | -2 | 16%
COc1ccc(CNC(=O)C2CCCN(S(=O)(=O)N(C)c3ccc(F)cc3)C2)cc1OC (configuration not stated) | / | 4 | -27 | / | -6 | /
Cc1ccc(-n2cc(CNCCN3CCOC3=O)c(-c3cccc(C)c3)n2)cc1 | 7% | 4 | -5 | 1% | -5 | 0%
O=C(NC(=S)Nc1ccc(Br)c(Cl)c1)C1CC1 | 1% | 4 | -36* | 0% | -5 | -3%

Screening results (PubChem)
